Each structure is given as a SMILES string. Records with an inconclusive call do not appear. Values without a mark were called inactive. Activity calls are given as the source filed them. The call rests on the fitted dose curve; in most records, active means well fitted inhibition curve with a large enough effect; inconclusive means small, poorly fitted or top-dose-only effect; inactive means flat fitted curve, though single readings scatter.
Potency means the concentration at half of the fitted maximal effect.

In this assay the test system is DIV14. The assay can be described thus: qHTS profiling for inhibitors of Plasmodium falciparum proliferation (AID 504749). Further: nearly all actives have a fitted effect of over 60% in size.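 On activity, negative = inhibition: 0% = DMSO vehicle and full inhibition = artemisinin control.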 Conditions: P. falciparum in erythrocytes, SYBR Green DNA, 72 h; series mostly up to 28.7 µM; activity, negative = inhibition: at the top concentration. Put shortly:
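Infected RBCs, 0.3% parasitemia/2.5% Hct final; cpd 72 h, 37 C, 5% CO2; lysis buffer with saponin/triton/SYBR Green I, o/n RT dark; FI 485/535; norm. to artemisinin (0.29 uM) and DMSO.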
(In general: qHTS replaces the single test concentration by a dilution series.)
For `CN1CCN(c2cc3c(cc2F)c(=O)c(C(=O)O)cn3-c2ccc(F)cc2)CC1`, the “activity, negative = inhibition” value is -0.859%.
With `NCc1ccccc1Sc1ccccc1CO`, the Potency is 13.5 µM (active).
`NC1CCN(c2nc3c(cc2F)c(=O)c(C(=O)O)cn3-c2ccc(F)cc2F)C1` (stereo not drawn): the “activity, negative = inhibition” value is -14.4%.
On the same count and under the same terms, then `CN1CCN(c2c(F)cc3c(=O)c(C(=O)O)cn4c3c2SCC4)CC1`, with -9.8%; and `CCc1ccc(C(=O)C(C)CN2CCCCC2)cc1` (stereo not drawn), with -2%.
Consider `CCCN(CCc1cccs1)[C@H]1CCc2c(O)cccc2C1`, for which the Potency was 4.26 µM (active).
Same read-out and setting: to `Oc1c(Cl)cc(Cl)c(Cl)c1Cc1c(O)c(Cl)cc(Cl)c1Cl` belongs 10.7 µM (active).
Consider `C#C[C@]1(O)CC[C@H]2[C@@H]3CCC4=CC(=O)CC[C@@H]4[C@H]3CC[C@@]21CC`, for which the “activity, negative = inhibition” value was -17.6%.
For `NC(N)=NN=C(/C=C/c1ccc([N+](=O)[O-])o1)/C=C/c1ccc([N+](=O)[O-])o1`, the Potency is 7.57 µM (active).
Regarding `FC1(F)C(F)(F)C(F)(F)C2(F)C(F)(F)C(F)(F)C(F)(F)C(F)(F)C2(F)C1(F)F` (stereo not drawn), the “activity, negative = inhibition” value was 1.66%.
In the case of `CC(C)[N+](C)(C)CC(O)COc1cccc2ccccc12` (stereo not drawn), the “activity, negative = inhibition” value was -21.5%.
Still for that read-out and setting: then `CCCc1ncc(C[n+]2ccccc2C)c(N)n1`, with -5.55% [at 12.8 µM]; and `O=C(O)C1(C(=O)O)CCC1.[NH2-].[NH2-].[Pt+2]`, with -0.873%; and `O=C(Oc1cccc2cccnc12)c1ccccc1`, with -16.4%.
Consider `CN(C)C(=O)Nc1ccc(Cl)c(Cl)c1`, for which the Potency is 3.01 µM (active).
Same read-out and setting: then `Cc1ccc(O)c([C@H](CCN(C(C)C)C(C)C)c2ccccc2)c1`, with 1.35 µM (active).
On to `O=C(O)c1ccc(S(=O)(=O)N(Cl)Cl)cc1`, for which the “activity, negative = inhibition” value was -9.26%.
On the same count and under the same terms, then `CN(C)CCC[C@@]1(c2ccc(F)cc2)OCc2cc(C#N)ccc21`, with -25.3%.
